Assay outcomes from PubChem BioAssay.
tim23-1 inh – growth inhibitors of tim23-1 mutant yeast, primary screen, luminescence, uHTS | S. cerevisiae tim23-1 growth, BacTiter-Glo luminescence, 24 h | inhibition, % at 20 µM | 330,000 compounds, 1.3% hits | AID 463212, 2010;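 active means growth inhibition of the mutant yeast at or above 50%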;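 further: temperature-sensitive mutant grown at 25 °C; plate controls were DMSO-treated mutant yeast for no effect and medium wells lacking yeast for full effect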
tim10-1 inh – growth inhibitors of tim10-1 mutant yeast, primary screen, luminescence, uHTS | S. cerevisiae tim10-1 ts strain growth, BacTiter-Glo, 24 h | inhibition, % at 20 µM | 330,000 compounds, 2.2% hits;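 active means inhibition of at least 40%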;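 further: mutant grown at 25 °C; 0% = DMSO wells with yeast and 100% = wells holding no yeast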
PfHsp90 set2 – growth inhibition of PfHsp90-expressing yeast, primary screen, antimalarial PfHsp90 inhibitor project, S. cerevisiae, BacTiter-Glo luminescence, single point, set 2 | AID 504621, 2011 | BacTiter-Glo ATP, 48 h; yeast lacking PDR1 and PDR3 efflux regulators | inhibition, % at 9.4 µM | 310,000 compounds, 0.32% hits;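 active means every replicate shows inhibition above about 80%, whatever the replicate mean, limit read from the data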;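 further: 0% = DMSO neutral controls and 100% = 20 µM radicicol positive controls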
TIM10 inh – growth inhibitors of isogenic TIM10 control yeast, primary screen, counter-screen for tim10-1 yeast inhibitor project, luminescence, uHTS; S. cerevisiae TIM10 strain growth, BacTiter-Glo luminescence, 24 h; inhibition, % at 10 µM; 330,000 compounds, 1.4% hits; AID 463195, 2010;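 active means inhibition of 40% or more at the single tested concentration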;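 further: wild-type TIM10 isogenic control strain grown at permissive 25 °C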
NALP3 yeast inh – NALP3 inflammasome inhibitors in reconstituted yeast, primary screen, luminescence, uHTS; Yeast reconstituted NLRP3/ASC/caspase-1, beta-gal luminescence, 24 h; inhibition, % at 10 µM; 330,000 compounds, 0.39% hits;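 active means inhibition of 50% or more; inactive means inhibition below 50%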;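 further: plate controls were induced DMSO wells for no effect and uninduced yeast grown without galactose for full effect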
SKKanGAS inh – S. pyogenes SKKanGAS growth inhibitors in kanamycin, primary screen, streptokinase expression inhibitor project, SKKanGAS strain, BacTiter-Glo luminescence | 6 h | inhibition, % at 7.5 µM | 300,000 compounds, 1.3% hits | AID 1662, 2009;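 active means mean replicate score, as percent of positive control median, at least 50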;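 further: strain carries kanamycin resistance gene driven by streptokinase promoter and grows in 40 µg/ml kanamycin; loss of luminescence reflects streptokinase promoter inhibition or plain growth inhibition; 0% = median of DMSO wells and 100% = positive control at its reference dose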
tim10-1 confirm – growth inhibitors of tim10-1 mutant yeast, confirmation, single concentration, luminescence, S. cerevisiae; shares compounds with tim10-1 inh; AID 463213, 2010; 7,400 compounds, 56% hits; inhibition, % at 20 µM; S. cerevisiae tim10-1 ts strain growth, BacTiter-Glo, 24 h;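 active means inhibition of yeast growth at or above a set limit in either of two repeat tests at 20 µM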;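 further: tim10-1 mutant grown at permissive 25 °C to find synthetic lethal compounds; 0% = DMSO yeast wells and 100% = medium wells without yeast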
The depositor's hits bear a star; ? = inconclusive; . = not tested or not shown. Rows were chosen to be rich in hits. Some 4.6% of all compounds tested hit in one or more screens of this group.

SMILES | tim23-1 inh | tim10-1 inh | PfHsp90 set2 | TIM10 inh | NALP3 yeast inh | SKKanGAS inh | tim10-1 confirm
CCCCOc1ccc(C(=O)N2CCN(CC(=O)Nc3ccc(C)cc3)CC2)cc1OC | 15 | 6 | 4 | 25 | 18 | -1 | .
CCCCc1ccc(NC(=S)Nc2ccc(Nc3ccc(OC)cc3)cc2)cc1 | 34 | 45* | -3 | 20 | 35 | -5 | 35*
O=C(Nc1ccccc1)Nc1cccc(C(F)(F)F)c1 | 12 | 6 | -32 | 13 | 23 | 2 | .
O=C(Nc1cccc(NC(=O)c2ccc(-c3ccc(Br)cc3)o2)c1)c1ccccc1 | -10 | 1 | -16 | -40 | 10 | 27 | .
COc1cccc2sc3ccc(C#CC4(O)CCCCC4)cc3c(=O)c12 | 50 | 41* | -4 | 25 | -5 | 36 | 21
O=C1CCCN1C(=O)CSc1ncnc2sccc12 | 2 | -18 | 18 | -6 | 19 | . | .
O=[N+]([O-])c1ccc(C(=S)N2CCN(c3ccc(F)cc3)CC2)cc1 | 35 | 43* | -2 | 21 | -8 | -13 | 26
COc1ccc(OC)c(NC(=O)C2CC(/C=C/c3ccccc3)=NO2)c1 (stereo not drawn) | -10 | -13 | 23 | -12 | 2 | 8 | .
CCOc1ccc(S(=O)(=O)N2CCN(c3ccccc3F)CC2)c2cccnc12 | 33 | 45* | -4 | 22 | 13 | -3 | 25
O=C1Nc2ccc(Br)cc2C1=Nc1ccc(-c2nnc3n2CCCCC3)cc1 | -9 | 4 | . | 22 | 25 | 2 | .
CC1CCCC(n2c(=S)[nH]c3ccccc3c2=O)C1C (stereo not drawn) | 28 | 42* | . | 39 | 19 | 19 | 31
Cc1ccc2c(c1)c1c(n2CC(O)Cn2nc(C)c(Br)c2C)CCCC1 (stereo not drawn) | 23 | 43* | -63 | 7 | -4 | 31 | 11
Cc1c(CCC(=O)O)c(=O)oc2c(C)c3occ(-c4ccc(Br)cc4)c3cc12 | 12 | 15 | -6 | 6 | 23 | 46 | .
Cc1c(NC(=O)/C(C#N)=C/c2ccc(-c3ccc(Cl)c(Cl)c3)o2)c(=O)n(-c2ccccc2)n1C | 29 | 43* | -3 | 33 | 21 | 1 | 28*
S=c1[nH]cc(-c2ccccc2)n1-c1ccccc1 | 3 | 44* | 3 | -5 | 9 | -2 | 1
CCCCCCCCCS(=O)(=O)N/N=C/c1cccc([N+](=O)[O-])c1 | 24 | 42* | . | 14 | 11 | 11 | 30
OC(CNCC1CCCO1)Cn1c2ccc(Cl)cc2c2cc(Cl)ccc21 (stereo not drawn) | -32 | 43* | -14 | -24 | 37 | 13 | 22
N/C(=N\OC(=O)c1cc(Br)ccc1Cl)c1cccnc1 | -13 | 47* | -16 | 31 | -6 | 0 | 49*
CC(C)c1ccc(S(=O)(=O)N2CCN(CC(=O)Nc3ccc4c(c3)OCO4)CC2)cc1 | 35 | 52* | -10 | 20 | 1 | . | 40*
CCn1c(/C=C\c2ccccc2C)nc2ccccc2c1=O | 19 | 26 | -16 | 21 | 8 | -16 | .
COC(=O)/C=C/C(=O)Nc1cccc(C(F)(F)F)c1 | 41 | 47* | 7 | 32 | 35 | 1 | 51*
Cc1c(/C=N/NC(N)=O)c2ccccn2c1C(=O)c1ccncc1 | 13 | 9 | -27 | -8 | 0 | 1 | .
O=S(=O)(c1cccs1)N1CCN(c2ccccc2Cl)CC1 | 38 | 22 | -11 | 22 | 37 | 1 | .
COc1ccc(N2CCN(c3ccc(C(=O)O)cc3[N+](=O)[O-])CC2)cc1 | -13 | 15 | -11 | 5 | 2 | 4 | .
Cc1occc1C(=O)Nc1ccc(S(=O)(=O)N2CCCC2)cc1 | 20 | 42* | . | 22 | 1 | -5 | 27
SMILES | tim23-1 inh | tim10-1 inh | PfHsp90 set2 | TIM10 inh | NALP3 yeast inh | SKKanGAS inh | tim10-1 confirm
O=c1c2ccccc2oc2cc(NCCCN3CCOCC3)ccc12 | 6 | 41* | . | -3 | 17 | -1 | 7
O=C(C(Cc1ccccc1)n1cccc1)N1CCN(Cc2ccccc2)CC1 (stereo not drawn) | 21 | 42* | 16 | 11 | 7 | 1 | 5
N/C(=N\OC(=O)COc1ccc(Cl)cc1Br)c1ccncc1 | . | . | 4 | . | . | . | .
NS(=O)(=O)c1cccc(NC(=O)CCN2C(=O)C3CCCCC3C2=O)c1 (stereo not drawn) | 8 | 12 | -9 | 6 | -4 | . | .
Cc1ccc(C(=O)Nc2ccc(S(=O)(=O)N3CCOCC3)cc2)cc1C | 35 | 41* | 2 | 29 | 20 | 5 | 15
S=C(NCCc1ccccc1)Nc1ccc(Nc2ccccc2)cc1 | 47 | 52* | -33 | 26 | 29 | -5 | 34*
Cc1nc(CS(=O)(=O)c2ccccn2)sc1C(=O)NNC(=O)c1ccc(Cl)cc1 | 13 | -11 | 8 | -6 | -6 | -3 | .
CCOC(=O)Cc1csc(N/N=C/c2ccccc2)n1 | 36 | 41* | -37 | 25 | 3 | 4 | 20
Fc1ccc(C(c2nnnn2C2CCCC2)N(Cc2ccco2)CC2CCCO2)cc1 (stereo not drawn) | 27 | 52* | -12 | 39 | 8 | -4 | 42*
Cc1oc2c(C)c3oc(=O)c4c(c3cc2c1C)CCCC4 | 36 | 54* | -17 | 27 | 10 | -1 | 55*
CCOC(=O)C(=CNc1cccnc1Oc1ccc(C)c2c1CCC2)C(=O)OCC | 13 | 0 | -7 | 16 | 13 | -3 | .
O=C(Nc1scc(-c2ccc(F)cc2)c1C(=O)O)c1ccco1 | 20 | -8 | 41 | 2 | 22 | 12 | .
c1ccc(OCc2nnc3sc(-c4cccs4)nn23)cc1 | 8 | 47* | . | 21 | -15 | -4 | 16
CC(=O)c1c(C)[nH]c(C(=O)Nc2nccs2)c1C | 7 | 11 | . | 4 | 4 | -11 | .
COc1ccccc1NC1CCCCC1NS(=O)(=O)c1ccc(C)cc1 (stereo not drawn) | 38 | 48* | -40 | 7 | -5 | 10 | -9
O=C(COC(=O)c1ncc(Cl)c(Cl)c1Cl)NC1CCCCCC1 | 30 | 43* | . | 11 | -1 | 10 | 19
COc1ccc(S(=O)(=O)N2CCCC2=O)cc1N(C)S(C)(=O)=O | 2 | 1 | 6 | -2 | 9 | 3 | .
Cn1c(=O)c2c(SCC(=O)N3CCCCC3)nc(-c3ccccc3F)nc2n(C)c1=O | 4 | 20 | -5 | 2 | 5 | 37 | .
CC(C)C(=O)Nc1ccc(C(=O)NNC(=S)NC(=O)c2cccs2)cc1 | 29 | 23 | 19 | 16 | 15 | ? | .
COc1cc(/C=N/NS(=O)(=O)c2ccc(C)cc2)ccc1OCc1cccc(C(=O)O)c1 | 20 | -7 | -3 | -11 | 8 | 11 | .
